{
  "source": "PubChem BioAssay (Tox21)",
  "note": "Results filed as inconclusive are left out. The source made the active and inactive calls. Calls follow the shape of the dose curve; as a rule, active = well fitted activation curve with a large enough effect in the signal ratio in the repeat runs (not every such curve was filed as active); inconclusive = weak or mixed curves, or effect the other way; inactive = no such curve, though single readings can be large or run the other way; the % refers to the signal ratio. % is scaled to controls: 0 for no effect and ±100 for the full control effect.",
  "data": [
    {"test": "qHTS assay for small molecule agonists of the antioxidant response element (ARE) signaling pathway (AID 743202)", "conditions": "HepG2 ARE-bla reporter, beta-lactamase FRET, 16 h; series mostly up to 73.3 µM; activation: at the top concentration", "description": "U.S. Tox21 Program National Center for Advancing Translational Sciences [NCATS] NIH Chemical Genomics Center [NCGC] U.S. Environmental Protection Agency [EPA] National Institutes of Environmental Health Sciences [NIEHS] National Toxicology Program [NTP] U.S. Food and Drug Administration [FDA] Tox21 Assay Overview: Oxidative stress has been implicated in the pathogenesis of a variety of diseases ranging from cancer to neurodegeneration. The antioxidant response element (ARE) signaling pathway plays an important role in the amelioration of oxidative stress. The CellSensor ARE-bla HepG2 cell line (Invitrogen) can be used for analyzing the Nrf2/antioxidant response signaling pathway. Nrf2 (NF-E2-related factor 2) and Nrf1 are transcription factors that bind to AREs and activate these genes. The CellSensor ARE-bla Hep G2 cell line contains a beta-lactamase reporter gene under control of the Antioxidant Response Element (ARE) stably integrated into HepG2 cells. The activation of the report gene under culture conditions can be detected by fluorescence intensity. This cell line has been used to screen the Tox21 10K compound library to identify agonists that induce oxidative stress.\nTox21 Assay Protocol Summary: The ARE-bla cells were dispensed at 2,000 cells/5 ul/well in 1536-well black wall/clear bottom plates using a Multidrop dispenser. After the assay plates were incubated at a 37 C/5% CO2 incubator for 5 hours, 23 nL of compounds dissolved in DMSO, positive controls or DMSO only was transferred to the assay plate by a pin tool. The plates were incubated at 37 C for 16 hours. After 1 uL of LiveBLAzer B/G FRET substrate was added using a Flying Reagent Dispenser, the plates were incubated at room temperature for 2 hours, and fluorescence intensity was measured by an Envision plate reader.", "values": [
      {"smiles": "Cc1ccc(-c2ncc(Cl)cc2-c2ccc(S(C)(=O)=O)cc2)cn1", "activation": "-0.0038% (inactive)"},
      {"smiles": "COc1cc(C)nc(-n2nc(C)cc2OC)n1", "activation": "-3.26% (inactive)"},
      {"smiles": "CNC(=O)Nc1ccc(Cl)c(Cl)c1", "activation": "-0.992% (inactive)"},
      {"smiles": "C=COCC1CCC(COC=C)CC1", "note": "(stereo not given)", "activation": "5.64% (inactive)"},
      {"smiles": "N[C@@H](CCC(=O)O)C(=O)O", "activation": "-0.39% (inactive)"},
      {"smiles": "Clc1cc(Cl)cc(Cl)c1", "activation": "0.838% (inactive)"},
      {"smiles": "CCC1C(=O)OCC1Cc1cncn1C", "note": "(stereo not given)", "activation": "-10.8% (inactive)"},
      {"smiles": "CC(=O)OCC(=O)[C@@]1(O)[C@H](C)C[C@H]2[C@@H]3CCC4=CC(=O)C=C[C@]4(C)[C@@]3(F)[C@@H](O)C[C@@]21C", "activation": "-15.7% (inactive)"},
      {"smiles": "Nc1ccncc1N", "activation": "1.34% (inactive)"},
      {"smiles": "Nc1ccn([C@@H]2O[C@H](CO)[C@@H](O)[C@@H]2O)c(=O)n1", "activation": "0.396% (inactive)"},
      {"smiles": "CCCCOCCOC(=O)COc1cc(Cl)c(Cl)cc1Cl", "activation": "-0.363% (inactive)"},
      {"smiles": "CC(C)C[C@@H](N)C(=O)O", "activation": "-6.58% [at 34.3 µM] (inactive)"},
      {"smiles": "CO/N=C(\\C(=O)N[C@@H]1C(=O)N2C(C(=O)O)=C(CSc3nc(=O)c(O)nn3C)CS[C@H]12)c1csc(N)n1", "activation": "5.35% (inactive)"},
      {"smiles": "Cc1nc2ccc(CN(C)c3ccc(C(=O)N[C@@H](CCC(=O)O)C(=O)O)s3)cc2c(=O)[nH]1", "activation": "2.37% (inactive)"},
      {"smiles": "CCOC(=O)COC(=O)c1ccccc1C(=O)OCC", "activation": "-6.29% (inactive)"},
      {"smiles": "Cc1ccnc(NS(=O)(=O)c2ccc(N)cc2)n1", "activation": "-1.75% (inactive)"},
      {"smiles": "CN1CC(=O)N/C1=N/C(=O)Nc1cccc(Cl)c1", "activation": "4.01% (inactive)"},
      {"smiles": "[K+]", "activation": "4.26% (inactive)"},
      {"smiles": "Clc1cc(Cl)c(Cl)nc1Cl", "activation": "-11.3% (inactive)"},
      {"smiles": "C=CCOCC(O)CO", "note": "(stereo not given)", "activation": "-12.8% (inactive)"},
      {"smiles": "CC(C)(C)c1ccc(-c2ccc(C(C)(C)C)cc2)cc1", "activation": "-7.32% (inactive)"},
      {"smiles": "CC(COc1ccccc1)NN", "note": "(stereo not given)", "activation": "1.7% (inactive)"},
      {"smiles": "COC(=O)Nc1ccc(Cl)c(Cl)c1", "activation": "4.06% (inactive)"},
      {"smiles": "FB(F)F", "activation": "4.51% [at 94.8 µM] (inactive)"},
      {"smiles": "CC(C)CCCO", "activation": "-10.9% (inactive)"},
      {"smiles": "CN1CCC(=C2c3ccccc3CCc3cccnc32)CC1", "activation": "-2.06% (inactive)"},
      {"smiles": "OCCCCCO", "activation": "-9.02% [at 94.8 µM] (inactive)"},
      {"smiles": "CCOC(=O)C1=NOC(c2ccccc2)(c2ccccc2)C1", "activation": "19.5% (inactive)"},
      {"smiles": "C=C(C)C(=O)OCC(O)CO", "note": "(stereo not given)", "activation": "0.207% (inactive)"},
      {"smiles": "CCCCCC(C)N", "note": "(stereo not given)", "activation": "5.36% (inactive)"},
      {"smiles": "NCCCC(N)(C(=O)O)C(F)F", "note": "(stereo not given)", "activation": "-12.7% (inactive)"},
      {"smiles": "CCN(CC#N)c1cccc(C)c1", "activation": "5.06% (inactive)"},
      {"smiles": "CCOC(=O)c1ccccc1", "activation": "0.0246% (inactive)"},
      {"smiles": "C=COC(=O)C(C)(CC)CCC(C)C", "note": "(stereo not given)", "activation": "1.59% (inactive)"},
      {"smiles": "CO[Si](C)(OC)c1ccccc1", "activation": "-0.909% (inactive)"},
      {"smiles": "CC(=O)Oc1cccc(C)c1", "activation": "-7.87% (inactive)"},
      {"smiles": "NO", "activation": "-6.37% [at 94.8 µM] (inactive)"},
      {"smiles": "COc1c(N2CCNC(C)C2)c(F)cc2c(=O)c(C(=O)O)cn(C3CC3)c12", "note": "(stereo not given)", "activation": "-6.37% (inactive)"},
      {"smiles": "CC(C)C1CCC(O)CC1", "note": "(stereo not given)", "activation": "-12% (inactive)"},
      {"smiles": "CC(=O)N[C@H]1[C@H]([C@H](O)[C@H](O)CO)OC(C(=O)O)=C[C@@H]1N=C(N)N", "activation": "-1.38% (inactive)"}
    ]}
  ]
}
